Compound activity (PubChem BioAssay)
m5-HT2A agonist – agonists of mouse serotonin 5-HT2A receptor (HTR2A); P35363; CHO-K1 mHTR2A beta-arrestin complementation, luminescence; percent of 30 µM serotonin response; activation, % at 7.6 µM; 360,000 tested, 0.66% active; AID 624169;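 active = activation above a run cutoff, the mean activation of all tested compounds plus 3 SD, cut at about 14% in these data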;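 note: 0% = plate median of compound wells and 100% = 30 µM serotonin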
OPRM1-OPRD1 inv – inverse agonists of human mu-delta opioid receptor heterodimerization | P35372+P41143 | cell-based MOR-DOR heterodimer luminescence, inverse agonism | inhibition, % at 9.3 µM | 340,000 tested, 0.21% active; in the data active = inhibition above about 22%, passing the limit was not always enough;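 note: 0% = cells with DMSO and 100% = wells without cells with DMSO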
Target sequence (P35372 whole entry, looked up): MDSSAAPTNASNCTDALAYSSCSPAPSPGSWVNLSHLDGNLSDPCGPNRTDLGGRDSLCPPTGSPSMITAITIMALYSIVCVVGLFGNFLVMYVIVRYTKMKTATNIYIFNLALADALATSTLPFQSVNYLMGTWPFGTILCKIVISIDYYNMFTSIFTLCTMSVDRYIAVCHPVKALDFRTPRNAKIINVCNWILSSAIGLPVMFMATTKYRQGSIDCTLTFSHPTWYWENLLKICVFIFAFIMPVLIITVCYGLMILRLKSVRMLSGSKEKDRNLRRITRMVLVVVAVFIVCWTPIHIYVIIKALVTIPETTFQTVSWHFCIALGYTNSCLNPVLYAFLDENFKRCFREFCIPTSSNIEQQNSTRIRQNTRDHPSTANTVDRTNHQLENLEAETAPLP
Target sequence (P41143 whole entry, looked up): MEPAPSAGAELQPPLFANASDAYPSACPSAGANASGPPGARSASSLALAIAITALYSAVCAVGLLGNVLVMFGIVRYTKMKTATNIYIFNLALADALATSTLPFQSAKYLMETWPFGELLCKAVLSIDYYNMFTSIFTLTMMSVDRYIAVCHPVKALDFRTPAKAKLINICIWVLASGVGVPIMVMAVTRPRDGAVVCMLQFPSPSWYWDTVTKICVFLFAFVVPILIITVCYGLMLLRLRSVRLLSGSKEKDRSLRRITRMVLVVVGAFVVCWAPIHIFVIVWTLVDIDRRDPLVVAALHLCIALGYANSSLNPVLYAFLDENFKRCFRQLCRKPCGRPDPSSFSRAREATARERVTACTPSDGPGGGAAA
HTR5A inv ctr – inverse agonist of human HTR5A in OPRM1-OPRD1 counter-screen; P47898; HTR5A cell line, luminescence, inverse agonism; inhibition, % at 9.3 µM; 340,000 tested, 0.083% active; AID 504634; in the data active = inhibition mostly above about 23%, no sharp cut-off; inactive = mostly below about 18%;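 note: 0% = cells with DMSO and 100% = no-cell wells with DMSO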
HTR5A ag ctr – HTR5A agonism, opioid heterodimer counter-screen; 340,000 tested, 0.61% active; activation, % at 9.3 µM; P47898; AID 504692; HTR5A agonist assay, luminescence, cell-based; in the data active = activation mostly above about 9.5%, no sharp cut-off; inactive = mostly below about 7.6%;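 note: 0% = cells with vehicle only and 100% = reference agonist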
MOR-DOR ag – OPRM1-OPRD1 heterodimerization agonism; P35372+P41143; cells, luminescence; activation, % at 9.3 µM; 340,000 tested, 0.3% active; AID 504326; in the data active = activation above about 18%;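 note: 0% = vehicle-treated cells and 100% = reference agonist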
MOR ag counter – OPRM1 agonism in mouse HTR2A counterscreen | shares compounds with m5-HT2A agonist | U2OS OPRM1 beta-arrestin PathHunter, luminescence; DMSO 0%, DAMGO 9.3 µM 100% | activation, % at 9.3 µM | 2,300 tested, 5.3% active | AID 624380;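 active = mean activation above the mean of DMSO-only wells plus 3 SD, cut at about 0.5% in these data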
HTR2A ag conf – mouse HTR2A agonism confirmed. shares compounds with m5-HT2A agonist. CHO-K1 PathHunter beta-arrestin recruitment, luminescence; DMSO 0%, 30 µM serotonin 100%. activation, % at 7.6 µM. 2,300 tested, 19% active;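 active = mean activation across triplicates above the hit threshold derived in the original primary screen, cut at about 15% in these data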
An asterisk follows results filed as active; . = not tested or not shown. Only some compounds are listed: those with a hit (about 1.6% of all), similar ones and a draw of the others.

SMILES | m5-HT2A agonist | OPRM1-OPRD1 inv | HTR5A inv ctr | HTR5A ag ctr | MOR-DOR ag | MOR ag counter | HTR2A ag conf
CCn1cc(C(=O)NCCCN2CCCC(C)C2)c(=O)c2cc(S(=O)(=O)N3CCOCC3)ccc21 (stereo not drawn) | 21* | 8 | 9 | 7 | -2 | -1 | -5
O=C(NCc1ccc(F)cc1)c1cc(C2CCCN(C(=O)c3ccc4ccccc4c3)C2)on1 (stereo not drawn) | 2 | . | . | . | . | . | .
Nc1nc(CN2CCN(c3ccccc3F)CC2)nc(Nc2ccc3c(c2)OCCO3)n1 | 22* | -32 | -10 | -1 | 6 | -1 | 36*
CCOc1ccccc1-c1cnc(NC)cn1 | 4 | . | . | . | . | . | .
COc1ccc(-c2cccc(NS(=O)(=O)c3cccc([N+](=O)[O-])c3)c2)nn1 | 17* | -2 | 8 | 9 | 0 | 0 | -3
Cc1ccc(NC(=O)Cn2nnc(C(=O)NCc3cccs3)c2N)cc1 | -1 | 0 | -10 | -4 | 0 | . | .
Cc1cccc(CCNS(=O)(=O)c2cc3c(cc2C)NC(=O)CO3)c1 | 21* | 6 | -26 | 8 | -1 | -1 | -4
COC(=O)C[C@H]1CC[C@@H](NC(=O)C2CC2)[C@@H](CO)O1 | 18* | . | . | . | . | 0 | -1
Cc1ccc2c(c1)C(=O)C(=O)N2Cc1ccc(Cl)cc1 | -6 | 38 | -25 | 5 | -8 | . | .
CC(=O)N(C)c1ccc(NC(=S)Nc2ccccc2)cc1 | -1 | 6 | 2 | -1 | -1 | . | .
Cc1c(Cl)ccc2c(C(O)CBr)cc(-c3ccccc3)nc12 (stereo not drawn) | 6 | -5 | -4 | 1 | 1 | . | .
Cc1nn(CC(=O)NCC(C)c2ccccc2)c(=O)c2cc3occc3n12 (stereo not drawn) | 2 | 11 | 7 | 4 | -2 | . | .
CCOC(=O)c1ccc(NC(=O)CSCC(=O)OCC(=O)c2ccccc2)cc1 | 15* | 7 | -11 | -1 | -1 | 0 | -3
COc1ccc(S(=O)(=O)N[C@H]2CC[C@H](CCNC(=O)c3ccccc3F)O[C@@H]2CO)cc1 | 9 | . | . | . | . | . | .
CCC(C)NC(=O)C1CCN(S(=O)(=O)c2cc([N+](=O)[O-])ccc2Cl)CC1 (stereo not drawn) | 24* | -15 | 11 | -1 | 3 | 0 | -2
COC(=O)CSc1[nH]c(=O)cc(C)c1C#N | 17* | 8 | 3 | -1 | -1 | 0 | -3
Cc1ccc(CCNS(=O)(=O)c2cc3c(cc2C)NC(=O)CO3)cc1 | -10 | 2 | 0 | 2 | 0 | . | .
CCCCNC(=O)c1nc(-c2cc3ccccc3[nH]2)oc1-c1cccc(C(F)(F)F)c1 | 16* | . | . | . | . | 0.7* | 12
O=C(COc1ccccc1)Nc1nnc(-c2ccc(F)cc2)o1 | 17* | 17 | -13 | 0 | -2 | -1 | 2
CC(=O)/C(C(=N)N1CCN(c2cccc(Cl)c2)CC1)=C(\C)O | 18* | 9 | -4 | 2 | -2 | -1 | -2
CC(=O)Nc1cccc(-c2ccnc3c2CC(C)(C(=O)Nc2ccc(Cl)c(C(F)(F)F)c2)O3)c1 (stereo not drawn) | 9 | . | . | . | . | . | .
O=C(N/N=C/c1ccc(OCc2ccc(F)cc2)cc1)c1ccccc1 | 0 | -24 | 1 | 0 | 5 | . | .
CN1CCN(c2ccc(Cl)cc2NC(=O)c2cc(=O)[nH]c3ccccc23)CC1 | 4 | 6 | 0 | 4 | -2 | . | .
C=C(C)c1cccc(C(C)(C)NC(=O)Nn2cnnc2)c1 | 16* | 4 | 16 | -2 | -1 | -1 | 16*
O=C1NC[C@H](Cc2ccccc2)N(C[C@H]2CCCN2C[C@H](Cc2ccc(O)cc2)N2C[C@H](Cc3ccc(O)cc3)N(CC3CCCCCC3)C(=O)C2=O)C1=O | 26* | 8 | 9 | -3 | -2 | -1 | 73*
SMILES | m5-HT2A agonist | OPRM1-OPRD1 inv | HTR5A inv ctr | HTR5A ag ctr | MOR-DOR ag | MOR ag counter | HTR2A ag conf
CC1(C(=O)NCc2ccccc2)CSCC(=O)N1Cc1ccco1 (stereo not drawn) | 3 | . | . | . | . | . | .
Cn1ncc([N+](=O)[O-])c1C(=O)Nc1ccccc1C#N | 16* | . | . | . | . | -1 | -4
CN1CCc2cc(O)c(O)cc2C(c2ccccc2)C1 (stereo not drawn) | 17* | -7 | 4 | 1 | 1 | 0 | 78*
CCC1=C(Nc2ccccc2)COC1=O | 1 | . | . | . | . | . | .
C#C[C@]1(O)CCC2C3CCC4=CC(=O)CC[C@@H]4C3CC[C@@]21C (stereo partly drawn) | 15* | 9 | 0 | 0 | -2 | -1 | 4
COc1ccc(CC(=O)N(C)c2ccccc2)cc1S(=O)(=O)N1CCOCC1 | -4 | . | . | . | . | . | .
O=C(NCC[C@H]1CC[C@@H](NC(=O)C2CCC2)[C@@H](CO)O1)c1cc(Cl)cc(Cl)c1 | 3 | . | . | . | . | . | .
COC(=O)[C@@]1(Sc2ccc(C)cc2)CC(=O)N[C@@H]1c1ccc(C(F)(F)F)cc1 | 15* | . | . | . | . | 0.8* | 3
CCOC(=O)C1(CCOc2ccccc2)CCN(Cc2cccc(F)c2)CC1 | -6 | -3 | 5 | -2 | 1 | . | .
Cc1cccc(CN2CCN(c3ncccn3)CC2)c1 | 37* | -4 | -1 | 2 | 1 | -1 | 93*
CCN(CC)c1ccc(NC(=O)C2=CCN(S(=O)(=O)c3ccc(F)cc3)CC2)c(C)c1 | 17* | 0 | -9 | 3 | 0 | -1 | -6
CCOC(=O)C1(C)CCCN1C(=O)c1cccs1 (stereo not drawn) | 3 | . | . | . | . | . | .
CCOC(=O)CN1N=C(/C=C/c2ccc(C(C)C)cc2)CCC1=O | -3 | -12 | -4 | 2 | 2 | . | .
COC(=O)[C@@]12C[C@@H](CC(=O)NCc3cccc4ccccc34)C(=O)N(Cc3ccco3)C1=CCC(C)(C)C2 | 4 | . | . | . | . | . | .
Cn1ncc(Br)c1NC(=O)Nc1ccccc1 | 14* | 8 | -20 | 5 | -2 | 1.0* | 8
NS(=O)(=O)c1ccc(NNC(=O)c2sccc2Cl)cc1 | -4 | 9 | 2 | 2 | -2 | . | .
